Data as given in PubChem BioAssay AID1159580 (chemical genetic matrix, 2015).
Screen size: about 5,500 compounds; about 2,000 (36%) were called active. Roughly 18% stayed inconclusive and do not appear here. Cut-off read from the data, not from the text of the source: active = normalized growth mostly below about 0.91 (no sharp cut-off); inconclusive = no clear call, values can overlap the other calls; inactive = mostly above about 0.92. This is one part of the list.

Test: chemical genetic growth profiling, strain panel (AID 1159580);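 note: tested at 20 µM; growth read once vehicle control cultures reached saturation at 30 °C; 1 = growth at the plate median or of vehicle wells; lower values mean less growth of the strain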
Settings: S. cerevisiae deletion strains, growth OD

Measured: normalized growth

CCN1CCC[C@H]1CNC(=O)c1c(OC)ccc(I)c1O
inactive: locus YAL040C, strain CLN3, hits give low values 1.01 | locus YCL061C, strain MRC1 (second series), hits give low values 1 | locus YDR150W, strain NUM1, hits give low values 0.986 | locus YDR363W, strain ESC2, hits give low values 1.01 | locus YER002W, strain NOP16, hits give low values 0.996 | locus YGR229C, strain SMI1, hits give low values 0.92 | locus YJR075W, strain HOC1, hits give low values 0.984 | locus YMR307W, strain GAS1, hits give low values 1 | locus YNL175C, strain NOP13, hits give low values 1 | locus YNL197C, strain WHI3, hits give low values 1.02 | locus YNL224C, strain SQS1, hits give low values 1.01 | locus YNL322C, strain KRE1, hits give low values 0.996 | locus YOR083W, strain WHI5 (second series), hits give low values 0.974 | locus YPL055C, strain LGE1, hits give low values 0.972 | locus YPL241C, strain CIN2, hits give low values 0.998
